Experimental findings from PubChem BioAssay are described below.

Each structure is given as a SMILES string. For part of these data: Measured potencies and affinities stand elsewhere. Activity calls are given as the source filed them.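 Rule for the calls, unless noted: active = primary screen inhibitor hit that blocks the TRPC4 channel at some tested dose, yielding a dose curve; inactive = the rest.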

For experiment [1], the system named is TRPC4 beta (transient receptor potential cation channel C4), mouse. The experiment in a line: TRPC4 cation channel opening, retest – cell-based, Fluo4 calcium, HEK293 TRPC4beta/mu-opioid, duplicates, 10 µM, confirmation (AID 2426;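 active = fluorescence ratio normalized to control raised more than 50% in primary screen plus both repeat runs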;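 for activation: percent rise of integrated ratio over buffer wells lacking compound which define 0%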). To be noted: Fluo4 calcium fluorescence, at 10 µM; active compounds read high.
Experiment [2] relates to transient receptor potential cation channel C4 beta (TRPC4), mouse. The experiment in a line: TRPC4 cation channel opening, second retest – cell-based, second round, Fluo4, HEK293 TRPC4beta/mu-opioid, 1 µM, confirmation (AID 2461;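 active = primary screen active and over 50% activation in each of two duplicate runs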;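 for activation: 0% = wells without test compound as baseline of integrated fluorescence ratio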). To be noted: Fluo4 calcium fluorescence, at 1 µM; active compounds read high.
The subject of experiment [3] is TRPC4 (transient receptor potential cation channel C4 beta), mouse. The experiment can be described thus: potentiation of DAMGO EC20 TRPC4 response – cell-based, second round, Fluo-4, HEK293 TRPC4beta/mu-opioid, 1 µM, confirmation (AID 2554;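 active = primary screen hit whose fluorescence ratio, in both repeats, exceeds the weak agonist control mean by 3 SD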). The note with it: DAMGO EC20, Fluo-4 calcium flux, at 1 µM; active compounds read high. On the technique in general: Calcium assays in cells follow changes in intracellular calcium, usually with a dye or a luminescent sensor.

In experiment [4] the test system is TRPC4 beta (transient receptor potential cation channel C4), mouse. The experiment in a line: potentiation of DAMGO EC20 TRPC4 response – cell-based, Fluo-4, HEK293 TRPC4beta/mu-opioid, confirmation (AID 2555;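 active = primary screen hit whose calcium fluorescence ratio, in both repeats, exceeds the weak agonist control mean by 3 SD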). The note with it: DAMGO EC20, Fluo-4 calcium flux, at 10 µM; active compounds read high.
In experiment [5] the target is Short transient receptor potential channel 4 (Mus musculus) (UniProt Q9QUQ5). The experiment can be described thus: blockers of DAMGO-evoked TRPC4 calcium flux – cell-based, Fluo4, HEK293 TRPC4beta/mu-opioid, confirmation (AID 2636;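 active = calcium signal cut by more than 3 SD below the full-agonist control yet still positive, in both repeats and the earlier primary screen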). To be noted: at 10 µM; active compounds read high.
Sequence of Short transient receptor potential channel 4 (Mus musculus) (Q9QUQ5 whole entry, looked up): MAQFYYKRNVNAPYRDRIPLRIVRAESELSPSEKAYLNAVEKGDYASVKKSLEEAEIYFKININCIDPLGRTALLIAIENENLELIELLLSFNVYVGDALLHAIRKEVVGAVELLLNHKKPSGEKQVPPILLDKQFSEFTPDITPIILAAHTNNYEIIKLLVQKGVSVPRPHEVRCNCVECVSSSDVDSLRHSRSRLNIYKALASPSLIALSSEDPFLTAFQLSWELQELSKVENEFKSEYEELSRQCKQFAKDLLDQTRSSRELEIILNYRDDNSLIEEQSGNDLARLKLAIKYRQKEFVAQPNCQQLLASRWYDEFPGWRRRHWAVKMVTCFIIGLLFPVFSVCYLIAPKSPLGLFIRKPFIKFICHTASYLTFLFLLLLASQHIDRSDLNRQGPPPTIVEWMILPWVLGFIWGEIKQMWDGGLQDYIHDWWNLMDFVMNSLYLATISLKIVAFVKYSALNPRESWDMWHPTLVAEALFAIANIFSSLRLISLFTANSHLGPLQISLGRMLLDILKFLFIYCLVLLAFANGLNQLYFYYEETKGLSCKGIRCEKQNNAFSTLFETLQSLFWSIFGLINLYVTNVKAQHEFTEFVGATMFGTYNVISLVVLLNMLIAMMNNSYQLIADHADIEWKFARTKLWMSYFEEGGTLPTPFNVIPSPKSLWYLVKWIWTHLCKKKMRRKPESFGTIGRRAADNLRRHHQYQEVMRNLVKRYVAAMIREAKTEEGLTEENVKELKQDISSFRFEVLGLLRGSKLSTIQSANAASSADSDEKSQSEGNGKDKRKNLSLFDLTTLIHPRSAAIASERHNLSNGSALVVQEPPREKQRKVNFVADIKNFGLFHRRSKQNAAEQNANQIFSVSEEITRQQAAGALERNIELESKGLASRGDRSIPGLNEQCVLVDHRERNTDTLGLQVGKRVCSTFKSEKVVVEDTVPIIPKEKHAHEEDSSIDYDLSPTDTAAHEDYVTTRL
The target is the same in experiment [6]. The experiment in a line: blockers of DAMGO-evoked TRPC4 calcium flux – cell-based, second round, Fluo4, HEK293 TRPC4beta/mu-opioid, 1 µM, confirmation (AID 2637;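 active = calcium signal ratio cut to more than 3 SD under the fully stimulated control mean yet still positive, in both repeats and the primary screen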). The note with it: at 1 µM; active compounds read high.
Experiment [7] has the same target. The experiment in a line: potentiation of DAMGO-evoked TRPC4 calcium signal – cell-based, HEK293 TRPC4/mu-opioid, Fluo-4 calcium, EC20 DAMGO, dose response (AID 434941;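 active = earlier screen potentiator hit that boosts the TRPC4 ion channel at some dose, with a dose response; inactive = no potentiation, no dose response, or not a prior hit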;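 note: calcium entry triggered by an EC20 dose of DAMGO at the co-expressed mu-opioid receptor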).
Experiment [8] has the same target. The experiment can be described thus: block of DAMGO-driven TRPC4 calcium entry – cell-based, HEK293 TRPC4/mu-opioid, Fluo-4 calcium, dose response (AID 434942).
Experiment [9] has as its target Short transient receptor potential channel 6 (Mus musculus) (UniProt Q61143). The experiment can be described thus: TRPC6 blockade by TRPC4 inhibitor hits – cell-based, HEK293, membrane potential dye, duplicate, selectivity assay for TRPC4 inhibitor project, confirmation (AID 434948;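 active = active in primary screen and both duplicates, each dropping signal beyond three positive-control SD with fluorescence still positive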). To be noted: HEK293 TRPC6, membrane potential dye fluorescence, at 10 µM, stimulated with maximal-effect acetylcholine; active compounds read high.

The target is the same in experiment [10]. The experiment in a line: TRPC6 opening by TRPC4 activator hits – cell-based, HEK293, membrane potential dye, duplicate, selectivity assay for TRPC4 activator project, confirmation (AID 434950;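 active = membrane potential signal rise above negative control mean plus 3 SD in both duplicates, also active in the earlier TRPC4 screen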;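 for activation: 0% = buffer only wells and 100% = acetylcholine maximal-effect wells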). The note with it: HEK293 TRPC6, membrane potential fluorescence, at 10 µM; activation: active compounds read high; outcome: activation.
Experiment [11] shares this target. The experiment in a line: positive modulators of mouse TRPC6 channel – HEK293 cells, membrane potential dye, duplicate, selectivity assay for TRPC4 potentiator project, confirmation (AID 434952;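 active = compound raising the membrane signal above positive-control mean plus 3 SD in both repeats, and a primary screen hit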). To be noted: HEK293 TRPC6, membrane potential dye fluorescence, at 10 µM, maximal acetylcholine added after compound; active compounds read high.
In experiment [12] the target is Short transient receptor potential channel 4 (Mus musculus) (UniProt Q9QUQ5). The experiment can be described thus: calcium flux activators in TRPC4/5HT1a cells, counter-screen for TRPC4 activator project, cell-based, second counter screen, HEK293 TRPC4/5HT1a, Fluo-4 (AID 434977;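 active = calcium signal rise above buffer-control mean plus 5 SD in both duplicates, and also a hit in the primary screen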;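 for activation: plate controls were assay buffer for no effect and maximal serotonin response for full effect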). To be noted: Fluo-4 calcium flux, at 10 µM; active compounds read high.
Experiment [13] can be described thus: serotonin-gated TRPC4 signal block – cell-based, second counter screen, HEK293 TRPC4/5HT1a, Fluo-4, counter-screen for TRPC4 inhibitor project, confirmation (AID 434978;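 active = primary screen active whose calcium signal fell more than 3 SD beyond the full-serotonin control mean in both duplicate plates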;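 note: serotonin given first at submaximal then at maximal dose after compound preincubation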). To be noted: Fluo-4 calcium flux, at 10 µM, serotonin added to trigger calcium flux; active compounds read high.
The subject of experiment [14] is TRPC4 (mouse), co-expressed with 5HT1a in HEK293. The experiment can be described thus: enhancement of serotonin-evoked TRPC4 response – cell-based, second counter screen, HEK293 TRPC4/5HT1a, Fluo-4, counter-screen for TRPC4 potentiator project, confirmation (AID 434979;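 active = signal rise over 3 SD above mean of control wells given weak agonist, in both repeats and first screen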). To be noted: Fluo-4 calcium flux, at 10 µM, serotonin added at its EC20 dose; active compounds read high.

Experiment [15] can be described thus: nonspecific calcium rise without TRPC4 – cell-based, HEK293 mu-opioid receptor line, counter-screen for TRPC4 activator project, confirmation (AID 449723;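 active = hit in primary screen, with calcium signal over 5 SD above buffer well mean in both duplicates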;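 note: counter screen cells carry the mu-opioid receptor alone and lack TRPC4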). To be noted: HEK293 mu-opioid cells, Fluo-4 calcium fluorescence, at 10 µM; active compounds read high.
Experiment [16] in a line: nonspecific potentiation of DAMGO calcium response – cell-based, HEK293 mu-opioid receptor line, counter-screen for TRPC4 allosteric potentiator project, confirmation (AID 449724;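 active = calcium signal rise more than 3 SD above the low-dose agonist control mean, in both duplicate plates and the primary screen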;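 note: HEK293 cells carrying mu-opioid receptor only with no TRPC4 channel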). To be noted: HEK293 mu-opioid receptor cells, Fluo-4 calcium flux, at 10 µM, compound added before EC20 DAMGO stimulus; active compounds read high. For orientation: A counterscreen serves to expose hits that act by an unwanted route or on another target.

Sequence of Short transient receptor potential channel 6 (Mus musculus) (Q61143 whole entry, looked up): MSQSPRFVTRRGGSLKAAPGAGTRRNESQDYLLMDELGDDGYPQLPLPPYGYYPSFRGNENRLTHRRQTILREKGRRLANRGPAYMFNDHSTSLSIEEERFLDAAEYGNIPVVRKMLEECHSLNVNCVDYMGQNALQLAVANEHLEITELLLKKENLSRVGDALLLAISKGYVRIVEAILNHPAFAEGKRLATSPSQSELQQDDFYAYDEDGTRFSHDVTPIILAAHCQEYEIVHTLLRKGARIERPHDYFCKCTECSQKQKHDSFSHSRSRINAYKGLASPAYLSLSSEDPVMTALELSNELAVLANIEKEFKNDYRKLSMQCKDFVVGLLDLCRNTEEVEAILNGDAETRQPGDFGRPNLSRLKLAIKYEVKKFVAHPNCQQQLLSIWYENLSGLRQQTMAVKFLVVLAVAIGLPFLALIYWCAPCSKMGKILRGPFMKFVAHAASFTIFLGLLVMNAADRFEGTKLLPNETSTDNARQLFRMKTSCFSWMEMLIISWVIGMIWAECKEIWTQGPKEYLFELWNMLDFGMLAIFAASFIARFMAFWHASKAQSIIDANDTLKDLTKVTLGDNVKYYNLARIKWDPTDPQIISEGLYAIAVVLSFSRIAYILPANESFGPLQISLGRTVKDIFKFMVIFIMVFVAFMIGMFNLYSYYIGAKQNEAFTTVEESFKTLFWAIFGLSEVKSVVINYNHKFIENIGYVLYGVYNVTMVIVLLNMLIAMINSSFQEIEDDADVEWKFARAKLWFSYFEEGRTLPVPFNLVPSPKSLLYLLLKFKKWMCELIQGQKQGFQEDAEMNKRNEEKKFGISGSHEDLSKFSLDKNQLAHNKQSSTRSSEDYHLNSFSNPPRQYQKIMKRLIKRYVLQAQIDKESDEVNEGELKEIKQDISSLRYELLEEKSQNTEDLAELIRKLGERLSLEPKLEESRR

`Cc1cccc(OCCC(=O)NCC(c2ccccc2)N(C)C)c1` (stereo not given): the result in experiment [1], in experiment [2], in experiment [3], in [4], in experiment [5] and in experiment [6] was inactive. Besides, the outcome in [7], in experiment [8], in [9], in experiment [11], in experiment [12] and in experiment [13] was inactive. Moreover, the result in experiment [14], in experiment [15] and in [16] was inactive. Also, in [10], the activation was 52% (active).
On to `CCCn1ncc(CN2CCC(n3nccc3NC(=O)CCc3ccccc3)CC2)c1C`, for which the activation in experiment [1] is 132% (active); in experiment [2], 115% (active); in [10], 36.5% (active). Besides, the outcome in [3], in [4], in experiment [5], in [6], in experiment [7] and in experiment [8] was inactive. In addition, the compound was called inactive in experiment [9], in experiment [11], in experiment [12], in experiment [13], in experiment [14] and in experiment [15]. Also, in experiment [16], the outcome was inactive.
Consider `CN(CCOc1ccc(Br)cc1)CC(O)c1ccccc1` (stereo not given), for which the activation in [1] is 71% (active); in experiment [10], 41.5% (active); in experiment [12], 12.6% (active). In addition, the outcome in experiment [2], in experiment [3], in [4], in experiment [5], in experiment [6] and in experiment [7] was inactive. Moreover, the result in experiment [8], in experiment [9], in experiment [11], in experiment [13], in experiment [14] and in [15] was inactive. Further, the outcome in experiment [16] was inactive.
With `COc1ccc(-c2nn(-c3ccccc3C)cc2CNCc2cccnc2)cc1F`, the activation in experiment [1] is 128% (active); in [10], 33% (active). Also, the outcome in [2], in [3], in experiment [4], in experiment [5], in experiment [6] and in [7] was inactive. Also, the result in [8], in [9], in experiment [11], in [12], in experiment [13] and in [14] was inactive. The result in experiment [15] and in [16] was inactive.
On to `CCCc1c(O)nc(SCCN(CC)CC)[nH]c1=O`, for which the activation in experiment [1] was 179% (active); in [2], 82% (active); in experiment [12] it was 51.5% (active). In addition, the outcome in experiment [3], in experiment [4], in experiment [5], in experiment [6], in experiment [7] and in [8] was inactive. Also, the call in experiment [9], in [10], in experiment [11], in experiment [13], in experiment [14] and in experiment [15] was inactive. The result in experiment [16] was inactive.
As for `COc1ccc(C(CNC(=O)c2cccc(NS(=O)(=O)c3ccc(Br)cc3)c2)N(C)C)cc1` (stereo not given), the activation in experiment [1] was 253% (active); in experiment [2] it was 83% (active); in experiment [10], 35% (active); in [12] it was 29.9% (active). Further, the result in [3], in experiment [4], in experiment [5], in experiment [6], in experiment [7] and in [8] was inactive. Moreover, the result in experiment [9], in [11], in experiment [13], in experiment [14], in experiment [15] and in experiment [16] was inactive.
Take `CCc1ccc(C(=O)c2cnc3ccc(OC)cc3c2N2CCN(CC)CC2)cc1`: the activation in experiment [1] was 283% (active). Besides, the result in experiment [2], in experiment [3], in [4], in experiment [5], in experiment [6] and in [7] was inactive. The outcome in [8], in [9], in [10], in experiment [11], in [12] and in experiment [13] was inactive. Besides, the outcome in experiment [14], in [15] and in [16] was inactive.
Consider `CCOc1ccc(CN2CCNC(=O)C2CC(=O)NCCc2ccccn2)cc1` (stereo not given), for which the activation was 145% (active) in experiment [1] and 49% (active) in [12]. The outcome in [2], in [3], in [4], in experiment [5], in [6] and in [7] was inactive. Besides, the result in [8], in experiment [9], in [10], in experiment [11], in experiment [13] and in experiment [14] was inactive. Further, the outcome in experiment [15] and in [16] was inactive.
On to `O=C1/C(=C\c2cc([N+](=O)[O-])ccc2O)SC(=S)N1Cc1ccc(Cl)cc1`, for which the activation was 147% (active) in experiment [1]; 529% (active) in experiment [10]; 147% (active) in experiment [12]; 158% (active) in experiment [15]; 5450% (active) in experiment [16]. The outcome in experiment [2], in experiment [3], in experiment [5], in experiment [6], in experiment [7] and in [8] was inactive. Also, the result in [9] and in [13] was inactive. The potentiation in experiment [4] and in experiment [14] was 21% (active) throughout. The potentiation, percent of control in [11] is 192% (active).
As for `NCCCNC(=O)c1cc2ccccc2[nH]1`, the activation in experiment [1] was 220% (active); in experiment [12] it was 6.83% (active). In addition, the outcome in experiment [2], in experiment [3], in experiment [4], in experiment [5], in experiment [6] and in experiment [7] was inactive. The result in [8], in experiment [9], in experiment [10], in [11], in experiment [13] and in [14] was inactive. For the same compound, the result in experiment [15] and in experiment [16] was inactive.
Consider `CCN1CCCC1CNC(=O)c1cc2c(OC)cccc2[nH]1` (stereo not given), for which the figures for the activation in experiment [1] and in experiment [10] were 136% (active) and 36.5% (active), respectively. The result in experiment [2], in experiment [3], in experiment [4], in experiment [5], in [6] and in experiment [7] was inactive. In addition, the result in experiment [8], in [9], in experiment [11], in experiment [12], in experiment [13] and in experiment [14] was inactive. The outcome in experiment [15] and in experiment [16] was inactive.
On to `CCCCN(CC)CCNc1c(N2CCN(C(=O)OCC)CC2)c(=O)c1=O`, for which the values for the activation in experiment [1] and in experiment [10] were 155% (active) and 30.5% (active), respectively. The result in experiment [2], in [3], in [4], in experiment [5], in experiment [6] and in [7] was inactive. The result in [8], in experiment [9], in experiment [11], in experiment [12], in experiment [13] and in [14] was inactive. The result in [15] and in experiment [16] was inactive.
Regarding `CC1CN(C)C(C)c2c1oc1ccc(N)cc21` (stereo not given), the activation in experiment [1] was 226% (active); in experiment [2] it was 73% (active). In addition, the result in experiment [3], in experiment [4], in experiment [5], in [6], in [7] and in [8] was inactive. Also, the compound was called inactive in [9], in experiment [10], in [11], in [12], in experiment [13] and in experiment [14]. The outcome in [15] and in experiment [16] was inactive.
Take `Fc1ccc(-c2nn(-c3ccccc3)cc2CNCc2ccccc2)cc1`: the outcome in experiment [1], in experiment [2], in experiment [3], in [4], in [5] and in experiment [6] was inactive. Further, the result in [7], in experiment [8], in [9], in experiment [10], in [11] and in [12] was inactive. The result in experiment [13], in experiment [14], in experiment [15] and in [16] was inactive.
`Cc1cccc(C(=O)OC2CCCN(C)C2)c1C` (stereo not given): the values for the activation in experiment [1], in experiment [10] and in experiment [12] were 76% (active), 60.5% (active) and 20% (active), respectively. Besides, the outcome in experiment [2], in experiment [3], in experiment [4], in experiment [5], in [6] and in experiment [7] was inactive. The result in experiment [8], in experiment [9], in experiment [11], in experiment [13], in [14] and in [15] was inactive. In [16], the result was inactive.
